Active and inactive are the calls of the source. Calls come from the whole dose curve; as a rule, active = well fitted curve in the direction sought with a large enough effect in the repeat runs; inconclusive = weak or mixed curves; inactive = flat fitted curve, though single readings scatter.
% is set by controls: 0 for no effect and ±100 for the full control effect.

The assay in a line: qHTS assay to test for compound auto fluorescence at 590 nm (red) in HepG2 cells (AID 720674). The conditions noted are these: HepG2 autofluorescence, red 540/590 nm, 1 h; series mostly up to 91.3 µM. The text has this: U.S. Tox21 Program National Center for Advancing Translational Sciences [NCATS] NIH Chemical Genomics Center [NCGC] U.S. Environmental Protection Agency [EPA] National Institutes of Environmental Health Sciences [NIEHS] National Toxicology Program [NTP] U.S. Food and Drug Administration [FDA] Tox21 Assay Overview: Compound auto fluorescence often interferes with screening of the compound library against various biological targets and signaling pathways. Some of these compounds may have fluorophoric properties. Such properties may interfere with the assay outputs resulting in false positives and/or negatives. To decrease such complications and ensure the compound activities are relevant in terms of biological response, the Tox21 10K compound library was screened for auto fluorescence. From the fluorophores used as reporter signals in our screening assays, the auto fluorescence equivalencies of compounds against three fluorophores have been evaluated: Triamterene, Fluorescein and Rose Bengal sodium for blue, green and red fluorescence, respectively. The fluorescence intensities were measured using Excitation/Emission wavelengths at 405/460nm, 485/535nm and 540/590nm for blue, green and red labels, respectively. This assay includes the red fluorescence data.
Tox21 Assay Protocol Summary: 2,000 HepG2 cells in 5 uL of culture medium (MEM containing 10% FBS) per well were dispensed into black wall/clear bottom 1536-well plates using a Multidrop Combi Dispenser (ThermoFisher Scientific, Waltham, MA). The assay plates were incubated overnight at 37 C to allow cell attachment to the well bottom, followed by the transfer of 23 nL compound or DMSO vehicle by a pintool work station (Kalypsys , San Diego, CA). After the assay plates were incubated for 1 hr at 37 C and 5% CO2, fluorescence intensities in the assay plates were measured by an Envision (PerkinElmer, Shelton, CT) plate reader using three labels for measuring blue, green and red fluorescence at […] 460, 535 and 590 nm respectively.
As to `N[C@@H](Cc1ccc(O)cc1)C(=O)O`, the outcome was inactive. Same read-out and setting: under `COc1ccc2c(c1)c1c3n2CCN(C)C3=NCC1` stands “inactive”; under `Cc1ccc2c(c1)C(=O)c1ccccc1C2=O`, “inactive”. Still for that read-out and setting: to `O=C=NCC1CCCC(CN=C=O)C1` (stereo not given) belongs “inactive”; to `Cc1c(C(=O)c2c[nH]n(C)c2=O)ccc(S(C)(=O)=O)c1C1=NOCC1`, “inactive”; to `CC(C)(CO)C(O)C(=O)NCCCO` (stereo not given), “inactive”.

As to `CCCCCCCCCCCCCCC(=O)NC(CO)CCCCCCCCCCCCCC` (stereo not given), the result was inactive. Same read-out and setting: to `CN(C)CCOC(=O)C(c1ccccc1)C1(O)CCCC1` (stereo not given) belongs “inactive”.

As for `C=CCCCCCCCC`, the call was inactive. With `CN1CCOC(c2ccccc2)c2ccccc2C1` (stereo not given), the fluorescence, relative to Rose Bengal is -0.228% [at 18.6 µM] (inactive). For `Nc1nnnn1-c1ccccc1`, the outcome was inactive. On the same count and under the same terms, under `Cc1cc(C)c(C(=O)O)c(C)c1` stands “inactive”. On the same count and under the same terms, under `Cn1nnc2c(C(N)=O)ncn2c1=O` stands “inactive”; under `c1ccc2cnccc2c1`, “inactive”. Still for that read-out and setting: to `CC1(C)O[C@H]2CC(=O)OC[C@]23[C@H]2CC[C@@]4(C)[C@H](c5ccoc5)OC(=O)[C@H]5O[C@]54[C@]2(C)C(=O)C[C@@H]13` belongs “inactive”; to `C=CCOC(=O)CCCCCC`, “inactive”. For the molecule `CN1C[C@@H]2C[C@H]1CN2c1cc2c(cc1F)c(=O)c(C(=O)O)cn2C1CC1`, the molecule was classed as inactive.

Consider `ONc1ccccc1`, for which the result was inactive. On the same count and under the same terms, to `COC(=O)c1ccccc1C(=O)O` belongs “inactive”; to `CC(=O)CC(=O)OC(C)(C)C`, “inactive”; to `CCOc1cccc(N)c1`, “inactive”. Regarding `CC1(C)CC(OC(=O)CCCCCCCCC(=O)OC2CC(C)(C)NC(C)(C)C2)CC(C)(C)N1`, the fluorescence, relative to Rose Bengal is 0.031% [at 18.6 µM] (inactive). Turning to `CCC(C)C(C)=O` (stereo not given), the result was inactive.

Turning to `CCCC(=O)OCCC(C)CCC=C(C)C` (stereo not given), the result was inactive. For `C/C=C(\C)C(C)=O`, the molecule was classed as inactive.

With `CCCCCc1cccc(=O)o1`, the result was inactive. Same read-out and setting: under `COP(=O)(O)OP(=O)(O)OC` stands “inactive”; under `O=C(O)CONC(=O)c1ccccc1`, “inactive”; under `CN(C)C(C)(C)CO`, “inactive”. For the molecule `OCCN1CCOCC1`, the outcome was inactive. Regarding `CCCCCC(C)O` (stereo not given), the molecule was called inactive.

As for `CC(C)OC(=O)CCC(=O)OC(C)C`, the result was inactive.

On to `CN(C)CC/C=C1/c2ccccc2COc2ccc(CC(=O)O)cc21`, for which the outcome was inactive. The same measure, in the same setting: to `CC(C)COC(=O)c1ccccc1` belongs “inactive”; to `CCO`, “inactive”. Still for that read-out and setting: to `CC(C)C1OCCN1CCOC(=O)NCCCCCCNC(=O)OCCN1CCOC1C(C)C` (stereo not given) belongs “inactive”. On the same count and under the same terms, to `COC(=O)c1cccc(Cl)c1` belongs “inactive”.

As for `CCCc1ccc(O)cc1`, the call was inactive. The same measure, in the same setting: to `O=Cc1ccccc1Cl` belongs “inactive”; to `CO/N=C(/C(=O)N[C@@H]1C(=O)N2C(C(=O)[O-])=C(C[n+]3ccn4ncccc43)CS[C@H]12)c1nsc(N)n1`, “inactive”.

These data come from PubChem BioAssay (Tox21).
